# Bioassay records (PubChem BioAssay)
# 697 NFkB inh: lowers PMA/ionomycin-induced NF-kB signal in 697 B cells. 697 B-cell NF-kB luciferase reporter, 16 h. inhibition, % at 4 µM. actives 0.33% (n = 330,000); in the data active = inhibition above about 35%
# Gli-Sufu antag: antagonists of Gli-Sufu signaling. Sufu-KO-LIGHT fibroblasts, Gli luciferase reporter luminescence. inhibition, % at 5 µM. actives 0.74% (n = 340,000);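 active = inhibition above about 55%, limit read from the data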;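 also: 0% = DMSO-treated cells and 100% = wells with medium but no cells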
# Mdm2-MdmX inh: inhibitors of human Mdm2/MdmX interaction. O15151+Q00987. SaOS-2 split-luciferase Mdm2/MdmX complementation, luminescence. inhibition, % at 8 µM. actives 3% (n = 330,000). AID 485346;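 active = inhibition of at least 50% at 8 µM in the primary screen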
# Jurkat NFkB inh: inhibitors of the PMA/ionomycin-induced NF-kB reporter in Jurkat cells; PMA/ionomycin-induced NF-kB luciferase reporter, luminescence; inhibition, % at 4 µM; actives 0.53% (n = 330,000); AID 435003; in the data active = inhibition above about 50%
# Shn3 inh set2: reduces Shn3 3'UTR luciferase signal in osteoblasts. actives 0.52% (n = 360,000). Clone20 osteoblast Shn3 3'UTR firefly luciferase, 24 h. inhibition, % at 12.5 µM;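 active = mean inhibition of at least 75% with every replicate also reaching 75%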;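 also: 0% = median of neutral control wells and 100% = pilot-screen positive control compound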
# Active calls of the source: *; . = no result shown. Compounds with a hit are over-represented: about 3.8% of the library has one in this group of screens.
SMILES,697 NFkB inh,Gli-Sufu antag,Mdm2-MdmX inh,Jurkat NFkB inh,Shn3 inh set2
C=C1CC2(OC1=O)c1ccccc1CCc1ccccc12,.,1.5,.,.,100.5*
Nc1ccc2cc3[nH]c4cc(N)ccc4c3nc2c1,.,-108.2,.,.,90.0*
Cc1ccccc1NC(=O)c1nc(S(C)(=O)=O)ncc1Cl,-19.0,1.5,39.1,5.6,97.5*
COc1cc(CNC(=O)c2ccc3oc(C(C)C)nc3c2)cc(OC)c1,-31.9,31.9,0.6,-15.3,16.4
Cc1cc(Cn2nc(C(=O)NCc3cccc(C(F)(F)F)c3)cc2-c2ccccc2)on1,-1.4,4.6,9.6,33.1,22.4
Cc1cccc(OCCN2C(=O)C(=O)c3cccc(C)c32)c1,-15.7,-18.9,24.3,3.3,3.4
CCN1CCN(CCC(=O)Nc2ccccc2C)CC1,3.7,-17.2,10.3,-3.5,-6.0
CSc1nnc(-c2ccco2)n1-c1ccccc1,-3.0,-5.0,17.5,-0.9,88.8*
Cc1nn(-c2ccccc2)c(Cl)c1CN(C(=O)CCl)c1ccc(Cl)cc1,.,6.8,.,.,96.2*
COc1cc(OC)c(OC)cc1CNc1cc(C)ccc1OC,-41.3,-13.3,-0.6,-12.7,88.5*
CCOc1cc(C(=O)CSc2nnc(CNc3ccc(Cl)cc3)o2)ccc1NC(=O)CC,-24.3,-8.7,30.8,24.0,84.4*
COc1cc(OC)c2c(-c3cccc(-c4ccoc4)c3)cc(=O)oc2c1,-8.7,6.1,49.1,.,5.3
C(=NNc1ccc2ccccc2n1)c1ccccn1,.,.,.,.,91.8*
CCOc1cc(C=O)ccc1OCCn1c([N+](=O)[O-])cnc1C,-3.9,2.0,-14.7,9.8,5.7
Cn1cnc([N+](=O)[O-])c1S(=O)(=O)Oc1ccccc1,.,2.6,.,.,94.6*
CC1CC(C)(C)CC2(C1)NC(=O)N(CC(=O)N1CCN(Cc3ccc(C#N)cc3)CC1)C2=O (centres undefined),-21.4,49.3,16.8,17.2,85.8*
S=C(NCc1ccccc1)N1CCN(C(=S)NCc2ccccc2)CC1,7.6,-3.4,21.6,16.7,-8.2
COc1ccc(-c2cc(C)no2)cc1S(=O)(=O)NCCCN1CCCCCC1,-4.4,20.7,27.5,-13.3,2.6
CN(C)CCNCCCNc1c2ccccc2nc2cccc([N+](=O)[O-])c12,.,61.8*,.,.,11.2
COCc1nnc(NC(=O)C2CC(=O)N(c3ccc(C)c(Cl)c3)C2)s1 (centres undefined),-10.5,-2.8,-8.7,11.4,-3.6
Cc1cccc(COc2ccc(S(=O)(=O)N3CCOCC3)cc2[N+](=O)[O-])c1,-5.8,-1.2,14.2,4.5,-3.4
COc1ccc(C2C3=C(Nc4ncnn42)c2ccccc2CCC3)cc1 (centres undefined),-11.5,2.1,13.0,-16.8,7.3
CCCCCC1CC1C(=O)N/N=C/c1ccc(N(C)C)cc1 (centres undefined),-3.3,-25.6,13.1,2.2,89.1*
CCOC(=O)COc1ccc2ccccc2c1/C=C/[N+](=O)[O-],.,-2.2,.,.,94.6*
Cc1ccc(SCC(=O)N2CCN(S(=O)(=O)c3cccs3)CC2)cc1,10.8,-5.3,22.6,0.5,18.3
SMILES,697 NFkB inh,Gli-Sufu antag,Mdm2-MdmX inh,Jurkat NFkB inh,Shn3 inh set2
Cc1ccc(C(=O)Nc2ncc([N+](=O)[O-])s2)cc1,.,60.1*,.,.,81.3
COc1ccccc1OCCn1cc(/C=C(\C#N)C(=O)NCc2ccco2)c2ccccc21,23.0,1.6,23.4,2.0,17.8
C=C1C(=O)[C@]23C[C@H]1CCC2[C@@]1(C)C(C[C@@H]3O)[C@](C)(C(=O)OC)CC[C@@H]1OC(C)=O (some centres undefined),.,.,.,.,98.2*
CCN(CC)S(=O)(=O)c1ccc(N2CCOCC2)c(NC(=O)c2nn(C(C)C)c(=O)c3ccccc23)c1,.,.,.,.,86.1*
N#CC(C#N)=C1C=CC=CN1/C(=C\c1ccco1)C(=O)c1ccc(Br)cc1,.,15.6,.,.,89.6*
Cc1cc(/C=C2/SC(=S)N(c3cccc(Cl)c3)C2=O)c(C)n1-c1cccnc1,2.7,15.0,6.7,-6.0,82.1
COc1ccc(CCNC(=O)c2ccccc2NS(=O)(=O)c2c(F)cccc2F)cc1,9.7,-5.0,23.3,15.4,13.4
